Compound activity deposited in PubChem by several laboratories.
The list is not random: actives were taken first. Their share in the collection is about 2.6%.
Mcl1-Noxa inh: Mcl-1/Noxa interaction inhibition. Q07820. TR-FRET Mcl-1/Noxa peptide binding, 2 h. inhibition, % at 21.7 µM. 220,000 tested, 1.5% active. AID 1022;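 active = compounds that cut the protein-peptide binding signal by more than 50% relative to plate controls in a single-dose test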;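 note: His-tagged Mcl-1 with rhodamine Noxa BH3 peptide and terbium anti-His antibody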
Target sequence (Q07820 whole entry, looked up): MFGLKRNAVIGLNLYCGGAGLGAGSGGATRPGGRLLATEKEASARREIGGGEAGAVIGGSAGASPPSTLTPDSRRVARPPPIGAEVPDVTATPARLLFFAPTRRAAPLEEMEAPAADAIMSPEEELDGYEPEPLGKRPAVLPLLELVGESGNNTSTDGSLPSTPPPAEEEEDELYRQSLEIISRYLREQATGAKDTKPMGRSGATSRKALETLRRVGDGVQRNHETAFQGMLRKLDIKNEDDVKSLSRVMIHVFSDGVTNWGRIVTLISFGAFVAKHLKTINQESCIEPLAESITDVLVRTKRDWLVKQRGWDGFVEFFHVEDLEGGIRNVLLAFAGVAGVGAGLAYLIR
Bim-Mcl-1: inhibitors of Bim-Mcl-1 interaction, human; Q07820; Bead-based flow cytometry, Bim peptide-Mcl-1 binding; inhibition, % at 10 µM; 190,000 tested, 0.1% active; AID 1009; in the data active = inhibition above about 40%
14-3-3 Bad inh: disrupts binding of bovine 14-3-3 zeta to phospho-Bad peptide; AID 781; inhibition, % at 21.7 µM; P63103; TR-FRET 14-3-3zeta/Dy647-pBad peptide displacement, 1 h; 220,000 tested, 0.71% active;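 active = inhibition above about 70%, limit read from the data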
Mcl1-Bid inh: disrupts binding of human Mcl-1 to Bid peptide; TR-FRET Mcl-1/Bid-Dy647 peptide binding, 1536-well; 220,000 tested, 0.97% active; inhibition, % at 21.7 µM; AID 1021; Q07820;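 active = compounds that cut the binding signal by more than half at the single screening dose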;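 note: His-tagged Mcl-1 with europium anti-His antibody binding Bid BH3 peptide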
eIF4E 4G PPI: blocks eIF4E binding to eIF4G. 220,000 tested, 0.37% active. TR-FRET eIF4E-eIF4GI(517-606) binding, 2 h. P63073+Q04637. inhibition, % at 21.7 µM;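 active = inhibition above about 30%, limit read from the data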
MCL1-BIM inh: disrupts human MCL1 binding to BIM-BH3 peptide. inhibition, % at 10.9 µM. GST-MCL1 / FITC-Bim-BH3 fluorescence polarization. AID 2057. 320,000 tested, 0.68% active;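 active = inhibition above the mean inhibition of all tested compounds plus 3 SD, set per campaign, cut at about 40% in these data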;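 note: higher means more loss of mP so more displacement of Bim peptide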
Bcl-xL conf: Bcl-xL (human) inhibition, MCL1 counter-screen confirmation. GST-Bcl-xL / FITC-Bim BH3 peptide FP binding. shares compounds with MCL1-BIM inh. inhibition, % at 10.9 µM. 1,700 tested, 54% active;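 active = inhibition above a cutoff equal to the mean inhibition of all tested compounds plus 3 SD, cut at about 30% in these data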
MCL1 BIM confirm: MCL1-BIM-BH3 interaction inhibition, confirmation; shares compounds with MCL1-BIM inh; GST-MCL1 / FITC-Bim-BH3 fluorescence polarization; inhibition, % at 10.9 µM; 1,700 tested, 61% active; AID 2168;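 active = inhibition above the average of all tested compounds plus 3 SD, cut at about 40% in these data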
A number is an active result; 0 = inactive; - = not tested or not shown.

SMILES	Mcl1-Noxa inh	Bim-Mcl-1	14-3-3 Bad inh	Mcl1-Bid inh	eIF4E 4G PPI	MCL1-BIM inh	Bcl-xL conf	MCL1 BIM confirm
Cc1cc(O)c(CN(C)C)c2c1C(=O)/C(=C/c1ccco1)O2	-	-	-	-	-	60.8	78.2	89.0
Cn1c(SCC(=O)Nc2ccc3[nH]c(=O)[nH]c3c2)nnc1-c1ccccc1	-	-	-	-	-	0	-	-
O=c1[nH]n2c(=O)c3c([nH]c2c1N=Nc1cccc(Cl)c1)CCC3	58	0	0	0	0	42	0	0
CC(C)(C)OC(=O)NCCCC1=CC2=CC(=O)C(C)(OC(=O)C3CCCC3)C(=O)C2=CO1 (configuration not stated)	-	-	-	-	-	74	48	66
O=c1c(O)cccc2cc(O)c(O)c(O)c12	103.5	-	94.0	92.3	60.8	109.1	85.4	103.4
Cc1[nH]c(C)c(S(=O)(=O)N2CCN(c3ccccc3F)CC2)c1C(=O)N1CCCCC1	-	-	-	-	-	0	-	-
CCn1c(-c2cccc(S(=O)(=O)N3CCCC3)c2)n[nH]c1=S	0	-	0	0	0	0	-	-
O=C(CSCc1ccc(Cl)cc1)NCc1ccccn1	0	0	0	0	0	0	-	-
CN(/N=C/c1ccc(-c2ccc([N+](=O)[O-])cc2)o1)c1ccccc1	-	-	-	-	-	0	-	-
CCCOc1cccc(C2C(C(=O)c3ccco3)=C(O)C(=O)N2c2nnc(C)s2)c1 (configuration not stated)	-	-	-	-	-	53.7	55.8	72.3
COc1ccc(N=C2NC(=O)/C(=C/C=C/c3ccccc3)S2)cc1	0	-	0	0	0	0	-	-
COc1ccc(NC(=O)COc2cccc(C(F)(F)F)c2)cn1	-	-	-	-	-	69.7	82.4	92.1
O=C(CSc1nc2ccccc2s1)Nc1cc(S(=O)(=O)N2CCOCC2)ccc1O	105	0	0	0	0	43	0	49
Cc1cc(OCC(=O)C(C)(C)C)c2c(-c3ccccc3)cc(=O)oc2c1	-	-	-	-	-	0	-	-
CCOc1ccc(-c2nnc(-c3ccccc3)o2)cc1	0	0	0	0	0	0	-	-
CCCCNC(=S)NNC(=O)c1nn(C)cc1Cl	0	0	0	0	0	0	-	-
O=C1CN(C(=O)NCCC(=O)NC2CCCCC2)c2ccccc2N1	-	-	-	-	-	69	0	0
CC(N=Cc1cccc(O)c1O)c1ccccc1 (configuration not stated)	51.8	0	0	0	0	66.1	32.4	71.3
O=C(NCCS(=O)(=O)NCc1ccc2c(c1)OCO2)c1ccccc1	-	-	-	-	-	0	-	-
O=C(OCc1nnc(-c2cccs2)o1)C1=NN(c2ccccc2)C(=O)CC1	-	-	-	-	-	0	-	-
Cc1ccc(-n2c(O)c(C=NC3CCS(=O)(=O)C3)c3ccccc3c2=O)cc1C (configuration not stated)	0	0	0	0	0	0	-	-
Oc1ccc(Cl)cc1CNCc1cccc2ccccc12	-	-	-	-	-	0	-	-
CSc1nc(SCC(N)=O)c2c3c(sc2n1)CN(C)CC3	0	0	0	0	0	0	-	-
CSc1ccc(C2C(C(=O)c3ccco3)=C(O)C(=O)N2c2nnc(SC)s2)cc1 (configuration not stated)	-	-	-	-	-	92.8	142.6	167.7
COc1ccc(-n2c(SC)nc(O)c(Cc3ccccc3)c2=O)cc1	0	0	0	0	0	0	-	-
SMILES	Mcl1-Noxa inh	Bim-Mcl-1	14-3-3 Bad inh	Mcl1-Bid inh	eIF4E 4G PPI	MCL1-BIM inh	Bcl-xL conf	MCL1 BIM confirm
O=C(COC(=O)/C=C/c1ccc(Br)o1)Nc1ccc2[nH]c(=O)[nH]c2c1	-	-	-	-	-	67.9	0	63.4
O=C1NCC(COCc2ccccc2)O1 (configuration not stated)	0	0	0	0	0	54	0	0
CC(=O)Oc1ccc2c(=O)c(Oc3ccccc3)coc2c1OC(C)=O	0	0	0	0	0	50	0	0
COc1cccc(C2=CC(c3ccc(C)cc3)n3ncnc3N2)c1 (configuration not stated)	0	0	0	0	0	60	0	42
Cc1ccc(C2C(C(=O)c3cccs3)=C(O)C(=O)N2c2nnc(C)s2)cc1 (configuration not stated)	0	0	0	0	0	86.3	122.8	142.7
CC1(C2CC(C(F)(F)F)n3nc(C(=O)O)cc3N2)CC1 (configuration not stated)	0	0	0	0	0	0	-	-
COCCNC(=O)CCCCCn1c(=S)[nH]c2ccccc2c1=O	0	0	0	0	0	0	-	-
CCOC(=O)C1CCN(Cc2ccccc2C)CC1	0	0	0	0	0	0	-	-
O=C(O)C1CCCC2CN3CCc4c([nH]c5ccccc45)C3C(O)C21 (configuration not stated)	-	-	-	-	-	104	0	0
COc1ccc(-n2c(C)ccc2-c2ccccc2)cn1	-	-	-	-	-	128	89	108
CCOC(=O)c1cnc(-n2[nH]c(C)cc2=O)[nH]c1=O	0	0	0	0	0	74	0	81
C#CCOCCOCCOCCNc1nc(N2CCN(C(=O)[C@H]([C@@H](C)CC)n3cc(CCC(=O)O)nn3)CC2)nc(N2CCN(C(=O)[C@H](C)n3cc(CCCN=C(N)N)nn3)CC2)n1	0	0	0	0	0	0	-	-
COC(=O)CCCC1=CC2=CC(=O)C(C)(OC(=O)c3ccco3)C(=O)C2=CO1 (configuration not stated)	-	-	-	-	-	88	75	110
C=CCn1c(CCc2cc(C(C)(C)C)c(O)c(C(C)(C)C)c2)n[nH]c1=S	0	0	0	0	0	0	-	-
